Reference: PubChem BioAssay (NCI)
Compounds without any hit were thinned out: in the full panel of roughly 83,000, 20% have a hit.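 For each line, cells grew in 96-well plates with the test compound present at a single concentration for 48 hours.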 Values without a mark were called inactive. Calls of active or inactive are those of the source. How the source made its calls: active means growth percent below 10; inactive means the rest.

Tests used:
Test in all cases: NCI-60 one-dose screen, 48 h (100 = growth as untreated, 0 = no growth, -100 = all killed)
NCI-H226 lung = details: 10 µM unless noted
MALME-3M melanoma = details: 10 µM unless noted
RXF 393 renal = details: 10 µM unless noted
SF-295 CNS = details: 10 µM unless noted
UACC-257 melanoma = details: 10 µM unless noted
M14 melanoma = details: 10 µM unless noted
PC-3 prostate = details: 10 µM unless noted
SK-MEL-5 melanoma = details: 10 µM unless noted
LOX IMVI melanoma = details: 10 µM unless noted
CAKI-1 renal = details: 10 µM unless noted
A498 renal = details: 10 µM unless noted
CCRF-CEM leukemia = details: 10 µM unless noted
MOLT-4 leukemia = details: 10 µM
RPMI-8226 leukemia = details: 10 µM unless noted
OVCAR-8 ovarian = details: 10 µM unless noted
OVCAR-3 ovarian = details: 10 µM unless noted
HS 578T breast = details: 10 µM unless noted
BT-549 breast = details: 10 µM
HCT-116 colon = details: 10 µM unless noted
HCC-2998 colon = details: 10 µM unless noted

Compound | growth (NCI-H226 lung) | growth (MALME-3M melanoma) | growth (RXF 393 renal) | growth (SF-295 CNS) [%] | growth (UACC-257 melanoma) | growth (M14 melanoma) | growth (PC-3 prostate) [%] | growth (SK-MEL-5 melanoma) | growth (LOX IMVI melanoma) | growth (CAKI-1 renal) | growth (A498 renal) | growth (CCRF-CEM leukemia) [%] | growth (MOLT-4 leukemia) | growth (RPMI-8226 leukemia) [%] | growth (OVCAR-8 ovarian) | growth (OVCAR-3 ovarian) | growth (HS 578T breast) | growth (BT-549 breast) | growth (HCT-116 colon) | growth (HCC-2998 colon)
CNc1ccc(C(=O)CC(O)CCC(C)C2OC(=O)CC(O)CC(=O)CC(O)CC(O)CC(O)CC(O)CC3(O)CC(O)C(C(=O)OC)C(CC(O[C@@H]4O[C@H](C)[C@@H](O)[C@H](N)[C@@H]4O)/C=C/C=C/C=C/C=C/C=C/C=C/C=C/C2C)O3)cc1 (some centres not stated) | -37.7% (active) | -78.6% (active) | -20% (active) | 20.2 | -79.7% (active) | -47.5% (active) | 15 | 2.72% (active) | -8.67% (active) | 2.61% (active) | -54.2% (active) | 14.9 | -13.8% (active) | 18.3 | -22.3% (active) | -15% (active) | 6.91% (active) | -16.8% (active) | -16.4% (active) | -43.9% (active)
CO[C@@H]([CH2][Hg][S]C#N)[C@@H]([CH2][Hg][S]C#N)OC | 106% | 104% | 57.8% | 113 | 86.8% |  | 78.8 | 107% |  | 107% | 118% | 42.5 | 101% | 94.6 | 107% | -100% (active) | 98.6% | 107% | -100% (active) | 90.3%
C/C(=N/OC(=O)N(C)C)c1cc(Cl)ccc1Cl | 99.4% | 95.9% | 102% | 98.6 | 103% |  | 106 | 100% |  | 98.9% | 86.8% | 91.7 | 89.7% | 97.9 | 103% | 105% | 105% | 98.5% | 101% | 102%
O=C(O)CC(Br)C(=O)CBr (configuration not stated) | 91.9% | 103% | 109% | 98.2 | 102% | 103% | 98.7 | 106% | 86.6% | 95.8% | 104% |  | 103% | 103 | 99.4% | 114% | 104% | 98.2% | 100% | 116%
CC(C)CCC[C@@H](C)[C@H]1CC[C@H]2[C@@H]3CC=C4C[C@@H](OC(=O)Cc5ccc(N(CCCl)CCCl)cc5)CC[C@]4(C)[C@H]3CC[C@]12C | 94.3% |  |  | 119 | 103% | 108% | 99.5 | 95.8% | 104% | 97% | 132% | 120 | 99.8% | 108 | 99.8% | 112% | 117% |  | 103% | -5.75% (active)
O=C(NCCNC(=O)c1ccc([As](O)O)cc1)c1ccc([As](O)O)cc1 | 109% | 108% | 105% | 107 | 103% | 99.1% | 94.6 | 95.6% | 90.3% | 98.3% | 92% | 105 | 109% | 114 | 103% | 104% | 91.7% | 111% | 101% | 100%
CCC(C)/C=C(C)/C=C/C(=O)c1c(O)c(-c2ccc(O)cc2)c[nH]c1=O (configuration not stated) | 91.5% | 75% | 52.3% | 57.5 | 55.8% | 79.1% | 45 | 63.4% | 40.2% | -16.5% (active) | 47.6% | 16.2 | 29.4% | 41.6 | 51.2% | 40.7% | 52.7% | 38.3% | 39% | 47.5%
COP(=S)(OC)Oc1ccc(SC)c(C)c1 | 85.6% | 105% | 107% | 91.5 |  | 101% | 85.9 | 98.9% | 93.3% | 92.6% | 94.3% | 113 |  |  |  | 104% | 110% | 83.9% | 103% | 104%
C=CC(O)CN1CC1CC (configuration not stated) | 105% | 110% | 115% | 102 | 88.6% | 96.5% | 98.1 | 115% | 92.6% |  | 89.5% | 116 | 96.2% |  | 89.1% | 111% | 97.3% | 93.5% | 104% | 96.2%
CCOCC1(CCc2ccccc2)C(=O)NC(=S)NC1=O | 106% | 138% | 117% | 111 | 94.5% | 105% | 104 | 111% | 94.9% | 99.9% | 96.9% | 100 | 91.8% | 104 | 107% | 117% | 106% | 105% |  | 
CC(/C=N/N=C(N)N)=N/N=C(N)N | 97.4% |  |  | 93.6 | 113% | 92.4% | 108 | 107% | 88.9% | 83% | 90.2% | 90.1 | 101% | 95.7 | 77.8% | 79.8% | 88.6% |  | 83.9% | -14.8% (active)
Cc1ccccc1O | 97% | 115% | 102% | 135 | 106% | 101% | 96.4 | 106% | 91.5% | 96.2% | 129% | 103 | 107% | 108 | 103% | 130% | 132% | 102% | 103% | 99.4%
COc1ccc(/C=C(/C(=O)N2CCCC2)c2cc(OC)c(OC)c(OC)c2)cc1N | 75.9% |  | 11.2% | 17.5 | 53.8% | 11.7% | 14.5 | 20% | 35.3% |  | -0.924% (active) | 19 | 34.4% | 31.6 | 41.8% | 0.49% (active) | 15.2% | 57.1% | 23.5% | 68.5%
CC(=O)C1CCC2C3CC=C4CC(OC(=O)Cc5ccc(N(CCCl)CCCl)cc5)CCC4(C)C3CCC12C (configuration not stated) | 94.6% | 109% | 108% | 108 | 116% | 97.4% | 86.2 | 94.5% |  | 87.7% | 105% | 64.5 | 73% | 73.2 | 103% | 99.6% | 126% | 92% | 93.7% | 93.7%
C[C@]12CCC(=O)CC1CC[C@@H]1C2CC[C@@]2(C)C1CC[C@@H]2OC(=O)CC[Se][Se]CCC(=O)O[C@H]1CCC2[C@@H]3CCC4CC(=O)CC[C@]4(C)C3CC[C@@]21C (some centres not stated) | 93% | 94.2% | 81.7% | 96.7 | 90.6% | 78.7% | 89.4 | 93.2% | 80.8% | 84.6% | 84.6% | 100 | 90.1% | 93.6 | 94.2% | 109% | 52.9% | 96.8% | 95.5% | 108%
ClCCN(CCCl)c1nc(Cl)c(C2CC(c3ccccc3)=NN2c2ccccc2)s1 (configuration not stated) | 83.3% | 113% | 94.2% | 98.6 | 85.8% | 92.4% | 75.8 | 89.1% | 85.3% | 81.4% | 103% | 88.9 | 75.4% |  | 90.3% | 99.9% | 87.4% | 99.3% | 78.3% | 110%
NC(=O)SCC(=O)Nc1ccc([As](=O)(O)O)cc1 | 111% | 122% | 95.7% | 111 | 74.1% | 89.7% | 77.8 | 102% | 68.8% | 109% | 113% | 59.3 | 86.1% | 84 | 83.4% | 103% | 82.3% | 92% | 85.6% | 82%
